# Values joined by “and” are separate entries in the source; they are usually repeats but may differ in a detail not shown here. Identical values can stand only once. Like-named read-outs stand apart in the source and are kept apart here.
# Columns and labels:
# [1] = test system: INSRR; details: concentration: 1 μM, replicates: in singlicate, n = 1
# [2] = test system: INSR; details: concentration: 1 μM, replicates: in singlicate, n = 1
# [3] = test system: IRAK1; details: concentration: 1 μM, replicates: in singlicate, n = 1
# [4] = test system: IRAK3; details: concentration: 1 μM, replicates: in singlicate; n = 1
# [5] = test system: IRAK4; details: concentration: 1 μM, replicates: in singlicate, n = 1
# [6] = test system: ITK; details: concentration: 1 μM, replicates: in singlicate, n = 1
# [7] = test system: JAK1(JH1domain-catalytic); details: concentration: 1 μM, replicates: in singlicate, n = 1
# [8] = test system: JAK1(JH2domain-pseudokinase); details: concentration: 1 μM, replicates: in singlicate, n = 1
# [9] = test system: JAK2(JH1domain-catalytic); details: concentration: 1 μM, replicates: in singlicate, n = 1
# [10] = test system: JAK3(JH1domain-catalytic); details: concentration: 1 μM, replicates: in singlicate; n = 1
# 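Also: KINOMEscan kinase panel screen.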
Structure (SMILES),%Inh [1] [%],%Inh [2] [%],%Inh [3] [%],%Inh [4] [%],%Inh [5] [%],%Inh [6] [%],%Inh [7] [%],%Inh [8] [%],%Inh [9] [%],%Inh [10] [%],%Inh ([1]; 1 µM),%Inh ([2]; 1 µM),%Inh ([3]; 1 µM),%Inh ([5]; 1 µM),%Inh ([6]; 1 µM),%Inh ([7]; 1 µM),%Inh ([8]; 1 µM),%Inh ([9]; 1 µM)
Cc1cccc(-c2nc(Nc3ccc4[nH]nnc4c3)c3ccccc3n2)n1 [GW867587],0,0,0,0,0,0,0,52,22,0,–,–,–,–,–,–,–,–
Cl.O=S(=O)(c1cccc(F)c1)c1ccc(Nc2ncnc3cc(Br)sc23)cc1Cl [GSK306886],0,13,32,0,0,0,15,0,2,0,–,–,–,–,–,–,–,–
Clc1cccc(-c2nc(Nc3ccncc3)c3ccccc3n2)c1 [GW873004],4,0,7,9,0,21,0,16,0,13,–,–,–,–,–,–,–,–
O=C(c1ccc(-c2cc(-c3c[nH]nc3-c3ccccn3)ccn2)cc1)N1CCCC1 [GW792479],0,6,0,0,0,0,0,15,0,39,–,–,–,–,–,–,–,–
Cc1cc(N2CCC(NS(=O)(=O)c3ccc(F)cc3)CC2)nc(Nc2cccc(C#N)c2)n1.O=C(O)C(F)(F)F [GSK1653537],0,0,0,0,4,1,7,0,6,0,–,–,–,–,–,–,–,–
OCCOCCn1ccc2ncnc(Nc3ccc(Oc4cccc(Cl)c4)c(Cl)c3)c21,0,0,0,0,0,0,0,38,0,0,–,–,–,–,–,–,–,–
COc1ccc(Nc2nccc(N3CCC(NC(=O)Nc4ccc5c(c4)OCO5)C3)n2)cc1 (centres unmarked) [GSK1379745],0,0,11,11,6,6,0,0,19,0,–,–,–,–,–,–,–,–
CS(=O)(=O)CCNCc1nc(-c2ccc3ncnc(Nc4ccc(OCc5cccc(F)c5)c(Cl)c4)c3c2)cs1.Cl [GW583340],0,1,0,0,5,0,24,0,0,0,–,–,–,–,–,–,–,–
FC(F)(F)c1cc(Nc2nccc(-c3c(-c4ccc(Cl)cc4)nn4ncccc34)n2)ccc1Cl [GW829351],0,0,0,0,0,0,0,0,13,0,–,–,–,–,–,–,–,–
FC(F)(F)c1ccc(-c2cc(-c3c[nH]nc3-c3ccccn3)ccn2)cc1 [GW599550],0,0,25,5,3,11,29,0,14,0,–,–,–,–,–,–,–,–
COc1ccc(-c2nc3n(c2-c2ccncc2)CCC3)cc1 [SKF-104493],–,–,–,0,–,–,–,–,–,0,1% and 0%,5% and 0%,12% and 0%,0% and 2%,0% and 1%,0% and 9%,43% and 41%,11% and 0%
NC(=O)c1sc(-n2cnc3ccccc32)cc1OCc1ccccc1F [GSK1024306],0,0,0,0,0,8,6,0,21,0,–,–,–,–,–,–,–,–
Fc1cccc(COc2ccc(Nc3ncnc4cc[nH]c34)cc2Cl)c1,0,0,6,0,4,13,0,36,19,0,–,–,–,–,–,–,–,–
Cn1ccc2ncnc(Oc3ccc(NC(=O)Nc4cccnc4)c(Cl)c3)c21,0,6,0,12,6,11,12,4,0,21,–,–,–,–,–,–,–,–
CN1CCC(n2cnc(-c3ccc(F)cc3)c2-c2ccnc(NC3CCNCC3)n2)CC1 [SB-229482],0,0,20,0,4,0,0,0,18,0,–,–,–,–,–,–,–,–
Cl.Cl.c1ccc(-c2cc3ccncc3cc2OC2CCNCC2)cc1 [GSK1122999],0,0,56,24,1,11,22,0,8,0,–,–,–,–,–,–,–,–
Cn1cc(-c2ccc3c(c2)CCN3C(=O)Cc2cccc(C(F)(F)F)c2)c2c(N)ncnc21 [GSK2606414],3,1,0,15,10,12,7,0,34,0,–,–,–,–,–,–,–,–
C[C@@H]1CCN(C(=O)CO)C[C@@H]1N(C)c1ncnc2[nH]ccc12,9,0,0,19,0,0,94,21,100,98.8,–,–,–,–,–,–,–,–
Cn1ccc2ncnc(Nc3ccc(Oc4cccc(Cl)c4)c(Cl)c3)c21,0,16,27,6,27,23,16,0,15,4,–,–,–,–,–,–,–,–
O=C(Nc1ccccc1)Nc1ccc(Oc2ccc3nccn3n2)cc1,1,0,0,0,0,20,28,2,8,0,–,–,–,–,–,–,–,–

# Reference: publication PMC5540273 (PLoS ONE, 2017)
